From PubChem BioAssay
Sampled rows, rich in hits. Any-hit rate of the full collection: about 0.74%.
PKA kinase inh – inhibitors of human PKA kinase activity, primary screen, biochemical, ATP-depletion luminescence, Kemptide substrate; 65,000 compounds, 0.1% hits; cAMP-dependent protein kinase catalytic subunit alpha (Homo sapiens), P17612; AID 524, 2006; PKA Kemptide phosphorylation, Kinase-Glo ATP luminescence; inhibition, % at 6 µM;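 active means inhibition above the screen-wide mean inhibition plus 3 SD, cut at about 21% in these data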
ROCK2 blocker – inhibitors of human ROCK2 kinase, primary screen, biochemical, high-throughput, luminescence. Rho-associated protein kinase 2 (Homo sapiens), O75116. purified ROCK2, Kinase-Glo ATP depletion luminescence. inhibition, % at 6 µM. 60,000 compounds, 0.35% hits. AID 604, 2007;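 active means inhibition above the screen-wide mean inhibition plus 3 SD, cut at about 18% in these data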
Target sequence (O75116 whole entry, looked up): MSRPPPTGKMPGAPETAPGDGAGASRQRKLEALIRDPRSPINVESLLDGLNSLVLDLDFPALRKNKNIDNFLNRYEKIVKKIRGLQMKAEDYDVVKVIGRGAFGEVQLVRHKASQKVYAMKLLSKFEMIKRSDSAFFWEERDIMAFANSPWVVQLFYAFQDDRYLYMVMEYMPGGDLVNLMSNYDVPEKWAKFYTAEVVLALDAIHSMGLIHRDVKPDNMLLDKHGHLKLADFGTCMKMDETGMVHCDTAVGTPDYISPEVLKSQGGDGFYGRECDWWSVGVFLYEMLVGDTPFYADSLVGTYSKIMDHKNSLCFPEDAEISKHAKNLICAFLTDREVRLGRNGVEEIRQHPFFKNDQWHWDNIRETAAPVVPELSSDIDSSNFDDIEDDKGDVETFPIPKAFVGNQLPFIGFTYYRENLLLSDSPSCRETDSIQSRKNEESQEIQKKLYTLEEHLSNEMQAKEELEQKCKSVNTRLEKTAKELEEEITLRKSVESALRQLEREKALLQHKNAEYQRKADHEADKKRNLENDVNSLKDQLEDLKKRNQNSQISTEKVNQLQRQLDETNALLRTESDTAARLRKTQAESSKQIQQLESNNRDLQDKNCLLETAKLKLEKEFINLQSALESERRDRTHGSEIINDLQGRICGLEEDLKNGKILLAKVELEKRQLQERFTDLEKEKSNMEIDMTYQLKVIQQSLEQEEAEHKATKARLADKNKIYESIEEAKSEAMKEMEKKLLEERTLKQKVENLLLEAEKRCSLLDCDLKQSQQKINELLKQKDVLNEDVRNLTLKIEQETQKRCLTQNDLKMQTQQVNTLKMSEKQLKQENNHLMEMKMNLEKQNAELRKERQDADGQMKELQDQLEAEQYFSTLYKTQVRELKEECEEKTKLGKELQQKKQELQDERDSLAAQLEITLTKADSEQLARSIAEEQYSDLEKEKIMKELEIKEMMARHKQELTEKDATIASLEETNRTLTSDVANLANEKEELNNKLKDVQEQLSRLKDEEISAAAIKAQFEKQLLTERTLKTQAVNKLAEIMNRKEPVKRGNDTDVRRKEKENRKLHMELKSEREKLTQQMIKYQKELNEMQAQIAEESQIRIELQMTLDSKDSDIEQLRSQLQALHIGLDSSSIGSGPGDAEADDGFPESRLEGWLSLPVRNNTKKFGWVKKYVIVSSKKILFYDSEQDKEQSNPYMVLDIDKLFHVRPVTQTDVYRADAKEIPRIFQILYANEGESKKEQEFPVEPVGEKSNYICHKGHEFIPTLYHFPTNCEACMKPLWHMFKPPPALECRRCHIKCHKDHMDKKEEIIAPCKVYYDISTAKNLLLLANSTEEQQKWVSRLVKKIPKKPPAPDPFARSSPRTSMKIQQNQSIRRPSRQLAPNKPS
PLK1 kinase inh – human PLK1 kinase inhibitors, primary screen, biochemical, TR-FRET; Serine/threonine-protein kinase PLK1 (Homo sapiens), P53350; recombinant PLK1 kinase, TR-FRET peptide phosphorylation; inhibition, % at 10 µM; 97,000 compounds, 0.53% hits; AID 619, 2007;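 active means inhibition of 50% or more in the single-concentration screen; inactive means inhibition below 50%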
PLK1 PBD inh – Plk1 polo box domain binding inhibitors, primary screen, biochemical, fluorescence polarization; Serine/threonine-protein kinase PLK1 (Homo sapiens), P53350; inhibition, %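 (tested at about 20 µM)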; 97,000 compounds, 0.13% hits; Plk1 PBD phosphopeptide binding; in the data active means inhibition above about 34%, passing the limit was not always enough
PBD redox DR – redox cycling hydrogen peroxide generation, dose response, artefact control for Plk1 PBD inhibitor project, biochemical | EC50, µM | 120 tested, under 10 active | shares compounds with PLK1 PBD inh | AID 876, 2007 | redox cycling H2O2 generation, DTT, counter-screen; call rule not given here
Each line names hits and unclear results; the compound was inactive in the other large screens (follow-up assays come after a bar, where shown).

C/C(=C/C(=O)NCc1ccccc1)C(=O)O	none (no result: PKA kinase inh, ROCK2 blocker)
CCOC(=O)Cc1csc(NC(=O)CSc2nnc(-c3ccc(F)cc3)o2)n1	PLK1 PBD inh 40.4 | PBD redox DR inactive
CCOC(=O)Cc1csc(NC(=O)CSc2nnc(-c3ccc(C)cc3)o2)n1	none
CC(=O)Nc1ccc(NC(=O)/C(Cl)=C/c2ccccc2)cc1	none (no result: PKA kinase inh, ROCK2 blocker)
Cc1cc(N)n(-c2nc(-c3cccnc3)nc3ccccc23)n1	none (no result: ROCK2 blocker)
O=C(CN1C(=O)COc2ccccc21)NCc1ccc(C(=O)O)cc1	PLK1 PBD inh 50.5 | PBD redox DR inactive
COc1cc(C(c2nnnn2C(C)(C)C)N2CCN(c3nc4ccccc4s3)CC2)ccc1O (stereo not drawn)	none
CC1CCN(Cc2c(C#N)c3ccccc3n2C)CC1	none (no result: ROCK2 blocker, PLK1 kinase inh, PLK1 PBD inh)
Cc1nc2cccc(C)n2c(=O)c1Cl	PLK1 PBD inh 42.5 (no result: PKA kinase inh, ROCK2 blocker) | PBD redox DR inactive
CCC(=O)Nc1ccccc1C(=O)NC1CCCCC1	PLK1 PBD inh 40.5 (no result: PKA kinase inh, ROCK2 blocker) | PBD redox DR inactive
COc1ccc(CNC(=O)C(c2ccncc2)N(C(=O)Cc2cccs2)c2ccc(C)cc2)cc1 (stereo not drawn)	none (no result: PKA kinase inh, ROCK2 blocker)
CC1Cn2c(nnc2-c2cc3ccccc3cc2O)S1 (stereo not drawn)	PLK1 PBD inh 57.5 | PBD redox DR inactive
NC(=O)C1CCN(C2=C(Cl)C(=O)c3ccccc3C2=O)CC1	PLK1 PBD inh 66.2 (no result: PKA kinase inh, ROCK2 blocker) | PBD redox DR inactive
CCCCOCCCNC(=O)CCCOc1ccccc1	none (no result: PKA kinase inh, ROCK2 blocker)
Cc1[nH]n2c(=O)cc(-c3ccc([N+](=O)[O-])cc3)nc2c1-c1ccccc1	PLK1 PBD inh 34.7 (no result: PKA kinase inh, ROCK2 blocker) | PBD redox DR inactive
CCC(=O)N1CCN(c2ccc(NC(=O)c3ccc4c(c3)OCO4)cc2)CC1	PLK1 PBD inh 44.3 | PBD redox DR inactive
Cc1nn(C(C)C(=O)N2CCCCC2)c(=O)c2c1sc1ccccc12 (stereo not drawn)	PLK1 PBD inh 43.3 | PBD redox DR inactive
Cc1c(NC(=O)CSc2ccccc2C(=O)Nc2cccnc2)c(=O)n(-c2ccccc2)n1C	none
CS(=O)(=O)N1CCN(C/C=C/c2ccccc2)CC1	PLK1 PBD inh 46.5 (no result: PKA kinase inh, ROCK2 blocker) | PBD redox DR inactive
NC(=O)C1(N2CCCCC2)CCN(C(=O)NC23CC4CC(CC(C4)C2)C3)CC1	none (no result: PKA kinase inh, ROCK2 blocker)
CCOC(=O)c1sc(NC(=O)C2C3C=CC(C3)C2C(=O)O)nc1C (stereo not drawn)	none (no result: PKA kinase inh, ROCK2 blocker)
O=C(c1ccc(-n2cnnn2)cc1)N1CCCCC1	PLK1 PBD inh 48.1 (no result: PKA kinase inh, ROCK2 blocker) | PBD redox DR inactive
CCCCCCCCS(=O)c1sc2nc(C)cc(C)c2c1N (stereo not drawn)	none (no result: PKA kinase inh, ROCK2 blocker)
CCN1C(=O)/C(=C/c2nc3ccccc3c(=O)n2-c2ccccc2)c2ccccc21	PLK1 PBD inh 56.7 (no result: PKA kinase inh, ROCK2 blocker) | PBD redox DR inactive
COC(=O)c1ccccc1NC1=C/C(=N\S(=O)(=O)c2cccs2)c2ccccc2C1=O	PLK1 PBD inh 56.1 (no result: PKA kinase inh, ROCK2 blocker) | PBD redox DR inactive
O=C(CN1C(=O)COc2ccccc21)N1CCCc2ccccc21	none
Cc1ccc(OCC(=O)Nc2ccc(N3CCOCC3)cc2)cc1	PLK1 PBD inh 39.2 | PBD redox DR inactive
COc1ccc(S(=O)(=O)N(C)CC(=O)Nc2ccccc2C(F)(F)F)cc1	PLK1 PBD inh 35.2 | PBD redox DR inactive
CC(C)=CC(=O)NCCc1ccccc1	PLK1 PBD inh 51.4 | PBD redox DR inactive
NC(=O)C1(N2CCCCC2)CCN(C(=O)NC2CCCCC2)CC1	PLK1 PBD inh 51.9 | PBD redox DR inactive
CC(=O)NS(=O)(=O)c1ccc(NC(=O)NC2CCCCC2)cc1	none (no result: PKA kinase inh, ROCK2 blocker)
COC(=O)CCc1c(C)[nH]c(=S)[nH]c1=O	PLK1 PBD inh 45.2 | PBD redox DR inactive
C=CCn1c2ccccc2c2nnc(SCC(=O)Nc3cc(C)on3)nc21	none (no result: PKA kinase inh, ROCK2 blocker)
O=C(O)COc1ccc(Br)cc1/C=N/O	PLK1 PBD inh 44.5 | PBD redox DR inactive
COC(=O)c1ccc(N(C(=O)CNC(=O)c2ccco2)C(C(=O)NC2CCCC2)c2ccco2)cc1 (stereo not drawn)	none (no result: PKA kinase inh, ROCK2 blocker)
O=C(O)CCC(=O)Nc1ccccc1C(=O)NC1CCCCC1	none
CCCCC(=O)Nc1cc(C(=O)NCCc2ccccc2)ccc1Cl	none (no result: PKA kinase inh, ROCK2 blocker)
Cc1ccc(Cl)cc1N1CCN(S(=O)(=O)c2ccc3c(c2)oc(=O)n3C)CC1	PLK1 PBD inh 38.9 | PBD redox DR inactive
CCOCCCNC(=O)CCCOc1ccccc1	PLK1 PBD inh 42.7 | PBD redox DR inactive
CNC(=O)CC(C(=O)O)c1ccc(OCC(C)C)cc1 (stereo not drawn)	PLK1 PBD inh 64.3 | PBD redox DR inactive
NC(=O)Cn1c(S(=O)(=O)Cc2ccccc2)nc2ccccc21	PLK1 PBD inh 43.3 | PBD redox DR inactive
O=C(c1ccc(C(F)(F)F)cc1)N1CCCCC1	none (no result: PLK1 kinase inh, PLK1 PBD inh)
Cc1nn(C)c(C)c1NC(=O)CCCSc1nc(-c2ccco2)cc(C(F)(F)F)n1	none (no result: PKA kinase inh, ROCK2 blocker)
C=CCn1c2ccccc2c2nnc(SCc3ccc4nonc4c3)nc21	PLK1 PBD inh 50.1 | PBD redox DR inactive
CCOc1ccc(Br)cc1/C=N/O	none (no result: PKA kinase inh, ROCK2 blocker)
CC(=O)N1CCN(c2ccc(NC(=O)c3ccc4c(c3)OCO4)cc2)CC1	none
O=C1CCN2C=Nc3cccc4ccc1c2c34	PLK1 PBD inh 51.5 | PBD redox DR inactive
Cc1cccc2[nH]c3c(N4CCC5(CC4)OCCO5)ncnc3c12	none (no result: PKA kinase inh, ROCK2 blocker)
Cc1ccc(NC(=O)C2CC=CCC2C(=O)N2CCCCC2)cc1 (stereo not drawn)	PLK1 PBD inh 42.5 | PBD redox DR inactive
O=C(Nc1ccccn1)C1CCN(S(=O)(=O)c2cccc3nonc23)CC1	PLK1 PBD inh 36.2 (no result: ROCK2 blocker) | PBD redox DR inactive
CCOc1ccccc1N1CCN(C2=C(NS(=O)(=O)c3cccs3)C(=O)c3ccccc3C2=O)CC1	PLK1 PBD inh 58.7 (no result: PKA kinase inh, ROCK2 blocker) | PBD redox DR inactive
CSc1nc2ccc(NC(=O)C3CC(=O)N(Cc4ccccc4)C3)cc2s1 (stereo not drawn)	none (no result: PKA kinase inh, ROCK2 blocker)
O=C(Cn1c(S(=O)(=O)Cc2ccccc2)nc2ccccc21)N1CCCCC1	none
COC(=O)c1cccc(NS(=O)(=O)c2cccs2)c1C	none
CCCCNC(=O)C1=C(N)C(C(=O)Nc2ccc(C)c(S(=O)(=O)N3CCCCC3)c2)SC1=Nc1ccc(C)cc1C (stereo not drawn)	none (no result: PKA kinase inh, ROCK2 blocker)
CC(C)OCCCNC(=O)c1ccc(NC(=O)C2CCCO2)cc1 (stereo not drawn)	PLK1 PBD inh 34.9 (no result: ROCK2 blocker) | PBD redox DR inactive
COc1ccc(S(=O)(=O)N(C)CC(=O)Nc2ccccc2C(F)(F)F)cc1Cl	none (no result: PKA kinase inh, ROCK2 blocker)
CCn1c(/C=C2/C(=O)N(C)c3ccccc32)nc2ccccc2c1=O	none (no result: PKA kinase inh, ROCK2 blocker)
O=C1CN(c2ccc(Br)cc2)C(=O)N1CC(=O)N1CCCc2ccccc21	PLK1 PBD inh 45.7 | PBD redox DR inactive
CS(=O)(=O)N(CC(=O)NC1CCCCC1)c1cccc(Cl)c1	none
Cc1cccc2[nH]c3c(N4CCN(C(=O)c5ccco5)CC4)ncnc3c12	PLK1 PBD inh 51.3 (no result: PKA kinase inh, ROCK2 blocker) | PBD redox DR inactive
O=C(O)c1ccc(NC(=O)C2CC=CCC2C(=O)O)cc1 (stereo not drawn)	none
Cn1c(=O)oc2cc(S(=O)(=O)N3CCOCC3)ccc21	none
